The sample as a whole holds a higher share of hits than the screen did.
TbREL1 inh = TbREL1 RNA ligase inhibitors, primary screen, biochemical, FRET fluorescence; RNA-editing ligase 1, mitochondrial (Trypanosoma brucei brucei), P86926; TbREL1 RNA ligation; inhibition, % at 9.66 µM; 89,000 tested, 0.49% active;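 active = inhibition above the mean inhibition across all screened compounds plus 3 SD, cut at about 11% in these data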
Target sequence (P86926 whole entry, looked up): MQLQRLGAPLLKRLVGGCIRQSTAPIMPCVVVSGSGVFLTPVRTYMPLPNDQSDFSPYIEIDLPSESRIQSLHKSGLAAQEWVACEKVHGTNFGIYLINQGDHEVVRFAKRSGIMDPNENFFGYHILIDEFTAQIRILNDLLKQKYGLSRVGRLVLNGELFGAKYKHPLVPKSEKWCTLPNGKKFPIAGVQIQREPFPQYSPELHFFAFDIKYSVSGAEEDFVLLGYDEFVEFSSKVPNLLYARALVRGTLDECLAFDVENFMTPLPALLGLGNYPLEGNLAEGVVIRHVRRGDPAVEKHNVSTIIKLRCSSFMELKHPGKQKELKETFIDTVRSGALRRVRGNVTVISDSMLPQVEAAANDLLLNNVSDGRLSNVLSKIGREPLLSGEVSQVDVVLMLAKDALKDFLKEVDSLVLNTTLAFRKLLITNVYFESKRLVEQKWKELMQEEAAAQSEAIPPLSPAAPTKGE
TbREL1 confirm = TbREL1 RNA ligase inhibitors, confirmation, biochemical, FRET fluorescence, triplicate; shares compounds with TbREL1 inh; TbREL1 RNA ligation; inhibition, % at 9.66 µM; 390 tested, 37% active; AID 1117282, 2014;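 active = mean inhibition across replicates above a set limit taken from the earlier primary screen, cut at about 11% in these data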
Numbers stand for hits.

Results for O=C(Nc1ccc(F)cc1)OCc1cn(Cc2ccc(F)cc2F)nn1 ?
TbREL1 inh: inactive

How did C=CCn1c(CCNC(=O)c2ccccc2F)nnc1SCC(=O)Nc1ccccc1F do in these assays?
TbREL1 inh: inactive

What do the screens show for `CC(C)(C)c1ccc(C(=O)Nc2cc(Cl)ccc2C(=O)O)cc1`?
TbREL1 inh: inactive

Results for O=C(c1ccco1)N1CCN=C1SCc1cccc(F)c1 ?
TbREL1 inh: inactive

How did CCN(Cc1ccccc1)S(=O)(=O)c1ccc(C(=O)N(CCCN(C)C)c2nc3cc(C)cc(C)c3s2)cc1 do in these assays?
TbREL1 inh: 15; TbREL1 confirm: inactive

How did O=c1c2cc3cc4c(cc3nc2ncn1Cc1cccnc1)OCO4 do in these assays?
TbREL1 inh: inactive

How did COc1cccc2c(NCc3ccccc3)nc(-n3c(N)nc4ccccc43)nc12 do in these assays?
TbREL1 inh: inactive

What do the screens show for `COC(=O)C1=C(C)N(Cc2ccc(C(F)(F)F)cc2)C(=NCc2ccccc2C(F)(F)F)NC1c1ccccc1` (centres undefined)?
TbREL1 inh: 13; TbREL1 confirm: 14

How did O=C(NCc1ccco1)C1CCCN(S(=O)(=O)c2ccccc2[N+](=O)[O-])C1 (centres undefined) do in these assays?
TbREL1 inh: inactive

How did C=CCN=C1NC(c2ccccc2C(F)(F)F)C(C(=O)OC)=C(C)N1Cc1cccc(C(F)(F)F)c1 (centres undefined) do in these assays?
TbREL1 inh: 15; TbREL1 confirm: 18

How did COc1cccc(C(=O)NCCCNC(=O)c2ccco2)c1 do in these assays?
TbREL1 inh: inactive

How did CC(=O)c1cc(-c2cccc(CO)c2)c(=O)n2c1CCC2 do in these assays?
TbREL1 inh: 11; TbREL1 confirm: inactive

What do the screens show for `O=c1c2cc3cc4c(cc3nc2ncn1CCc1ccccc1)OCO4`?
TbREL1 inh: 15; TbREL1 confirm: inactive

How did COCCN=C1N[C@@H](c2cccc(C(F)(F)F)c2)C(C(=O)OC)=C(C)N1Cc1ccccc1 do in these assays?
TbREL1 inh: 14; TbREL1 confirm: 18

Results for COC(=O)[C@]12C[C@H](CC(=O)NCCCCc3ccccc3)C(=O)N(CCc3ccc(OC)c(OC)c3)C1=C[C@H](C(C)C)O[C@@H]2C1CC1 ?
TbREL1 inh: inactive

What do the screens show for `O=S(=O)(c1ccc(Br)cc1)N1CCN=C1SCc1cccc(F)c1`?
TbREL1 inh: 11; TbREL1 confirm: inactive

What do the screens show for `COc1cc2c(cc1OC)C(c1ccc(-c3ccc(Cl)cc3Cl)o1)=NCC2`?
TbREL1 inh: inactive

What do the screens show for `COc1ccc2c(c1)CCCN2C(=O)C1CCCN(S(=O)(=O)c2ccccc2)C1` (centres undefined)?
TbREL1 inh: inactive

How did CC(=O)c1ccc(-c2cc(C(C)=O)c3n(c2=O)CCC3)cc1 do in these assays?
TbREL1 inh: inactive

What do the screens show for `COc1ccc(NC(=S)N(CCCN2CCCC2)Cc2cccs2)cc1`?
TbREL1 inh: inactive

What do the screens show for `O=C(NCCc1ccccc1F)c1ccc2c(c1)ncn2C1CCCCC1`?
TbREL1 inh: inactive

What do the screens show for `O=C(NCc1ccccc1)Nc1ccccc1C(=O)N1CCCC1`?
TbREL1 inh: inactive

How did Cc1ccc(-n2c(SCC(=O)N/N=C/C=C\c3ccco3)nnc2-c2ccccc2)cc1 do in these assays?
TbREL1 inh: inactive

How did Cc1ccc(C(=O)C[n+]2cc(-c3ccc(C)cc3)n3c2CCCCC3)cc1 do in these assays?
TbREL1 inh: inactive

What do the screens show for `Cc1ccc(C(=O)C2CCN(CC(=O)N3CCCC3)CC2)cc1`?
TbREL1 inh: inactive

How did Clc1ccccc1Cn1ccc2ccc(-c3ccc4ccn(Cc5ccccc5Cl)c4c3)cc21 do in these assays?
TbREL1 inh: inactive

How did O=C1/C(=C\c2ccco2)SC(=S)N1C1CCS(=O)(=O)C1 (centres undefined) do in these assays?
TbREL1 inh: 19; TbREL1 confirm: inactive

How did Nc1ccc2oc(=O)c3ccccc3c2c1 do in these assays?
TbREL1 inh: inactive

How did CCN(C)C(=O)CN1C(=O)C2CCCCN2C(=O)c2ccccc21 (centres undefined) do in these assays?
TbREL1 inh: inactive

Results for CN(C)CCN(C(=O)c1ccc2c(c1)CCCC2)c1nc2c(F)cccc2s1 ?
TbREL1 inh: inactive

How did C[C@H]1C(=O)N2[C@@H](C[C@]3(c4c[nH]c5ccccc45)c4ccccc4N(S(=O)(=O)c4ccccc4)[C@H]23)C(=O)N1C do in these assays?
TbREL1 inh: inactive

Results for CCc1ccc2nc(N(CCCN(C)C)C(=O)c3ccc(S(=O)(=O)N4CCCC4)cc3)sc2c1 ?
TbREL1 inh: inactive

What do the screens show for `COC(=O)C1=C(C)N(Cc2cccc(C(F)(F)F)c2)C(=NCc2ccccc2C(F)(F)F)NC1c1cccc(F)c1` (centres undefined)?
TbREL1 inh: 15; TbREL1 confirm: 22

Results for Cc1c(Cl)c(-c2n[nH]c(=S)n2-c2ccccc2)nn1C ?
TbREL1 inh: inactive

How did CCN=C1NC(c2ccc(C(F)(F)F)cc2)C(C(=O)OC)=C(C)N1Cc1ccccc1C(F)(F)F (centres undefined) do in these assays?
TbREL1 inh: 11.4; TbREL1 confirm: 12.0

How did CC(=O)c1cc(-c2ccc(Cl)c(Cl)c2)c(=O)n2c1CCC2 do in these assays?
TbREL1 inh: inactive

What do the screens show for `COC(=O)[C@]12C[C@H](CC(=O)N3CCCC3)C(=O)N(Cc3ccco3)C1=C[C@H](C1CCCC1)O[C@@H]2C`?
TbREL1 inh: inactive

Results for Cc1ccc(OCc2nnc(SCC(=O)Nc3ccc(S(=O)(=O)Nc4cc(C)nc(C)n4)cc3)n2Cc2ccco2)cc1 ?
TbREL1 inh: inactive

What do the screens show for `O=C(Nc1ccc(N2C(=O)CC(c3ccccc3)C2=O)c(Cl)c1)c1ccccn1` (centres undefined)?
TbREL1 inh: inactive

Results for COc1cc2nc(N(CCCN(C)C)C(=O)c3ccc(S(=O)(=O)N4CCc5ccccc5C4)cc3)sc2cc1OC ?
TbREL1 inh: inactive

How did Cc1ccccc1NC(=S)N(CCN(C)C)C(C)c1cccnc1 (centres undefined) do in these assays?
TbREL1 inh: inactive

Results for COc1ccccc1CNC(=O)NC1CCN(CC(=O)Nc2ccc3c(c2)OCCO3)CC1 ?
TbREL1 inh: inactive

How did Cc1ccc(C(=O)N2CCC(C(=O)c3ccc(Cl)cc3)CC2)cc1 do in these assays?
TbREL1 inh: inactive

What do the screens show for `Cc1c(Cl)cccc1NC(=S)N(CCN(C)C)C(C)c1ccccn1` (centres undefined)?
TbREL1 inh: inactive

How did COc1ccc(OCCN2CCN(S(=O)(=O)c3ccccc3C#N)CC2)cc1 do in these assays?
TbREL1 inh: inactive

Results for CCn1c(=O)n2n(c1=O)[C@H]1C[N+](Cc3ccc4c(c3)OCO4)=C(N)NC1=C(C)C2 ?
TbREL1 inh: inactive

How did O=C(Nc1ccccc1)N1CCN(CCc2ccccc2)CC1 do in these assays?
TbREL1 inh: inactive

What do the screens show for `C#CCNC(=O)C[C@H]1C[C@@]2(C(=O)OC)C(=C[C@H](COCc3ccccc3)O[C@@H]2C)N(Cc2ccccc2)C1=O`?
TbREL1 inh: inactive

How did C=CCn1c(SCC(=O)Nc2ccccc2-c2ccccc2)nnc1-c1ccccc1 do in these assays?
TbREL1 inh: inactive

Results for C[C@@H]1[C@@H](O)C[C@@]2(C[C@H](O)c3cc(F)ccc3O2)O[C@H]1c1ccccc1Cl ?
TbREL1 inh: inactive

Source: PubChem
